# According to article PMC5540273 (PLoS ONE, 2017):
# Legend:
# Conditions in all cases: concentration: 1 μM, replicates: in singlicate; n = 1
# [1] = tested on: ACVR1B
# [2] = tested on: ACVR1
# [3] = tested on: ACVR2A
# [4] = tested on: ACVR2B
# [5] = tested on: ACVRL1
# [6] = tested on: T1, ADCK3
# T1 construct: gene CABC1
# [7] = tested on: ADCK4
# [8] = tested on: AKT1
# [9] = tested on: AKT2
# [10] = tested on: AKT3
# 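Note: KINOMEscan kinase panel screen.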
SMILES,%Inh [1] [%],%Inh [2] [%],%Inh [3] [%],%Inh [4] [%],%Inh [5] [%],%Inh [6] [%],%Inh [7] [%],%Inh [8] [%],%Inh [9] [%],%Inh [10] [%]
Nc1ncnc2c1ncn2-c1cccc(F)c1 [SKF-97560],0,1,0,0,0,21,0,9,12,0
Nc1ncnc2c1ncn2-c1cccc2ccccc12 [SKF-97184],0,0,0,0,26,0,52,8,0,0
COc1cc2ncn(-c3cc(OCc4ccc(S(C)(=O)=O)cc4)c(C(N)=O)s3)c2cc1OC [GW869979],0,51,0,0,4,31,0,0,0,0
COc1cccc(C2=C(N(C)c3ccccc3)C(=O)NC2=O)c1 [SB-334865],0,28,0,3,0,4,21,0,13,0
CCC(=O)c1c(-c2ccccc2)c2cc(Cl)ccc2c(=O)n1Cc1cc(S(C)(=O)=O)n(CCC(C)(C)O)n1,10,2,0,9,17,27,1,0,14,17
CCS(=O)c1ccc(-c2coc3ccc(-c4nnc(C)o4)cc23)cc1 (centres unmarked),0,5,0,0,6,5,0,0,0,0
COc1ccc(-c2cc3c(C)nc(N)nc3n([C@H]3CC[C@H](O)CC3)c2=O)cn1,0,0,0,0,0,0,0,0,0,0
COc1cc(Nc2nccc(N3CCC(NC(=O)C4COc5ccccc5O4)C3)n2)cc(OC)c1OC (centres unmarked) [GSK1379761],0,20,22,13,0,10,65,0,9,0
Cc1ccc(-c2ccc3c(ccc4sc5c(c43)NC[C@@H](C)N=C5N(C)C)n2)cn1,0,0,0,0,12,0,0,0,0,0
COc1ccc(Nc2nccc(N3CCC(NS(=O)(=O)c4ccc(NC(C)=O)cc4)C3)n2)cc1 (centres unmarked) [GSK1379729],3,34,32,22,8,9,38,0,7,0
O=c1cc(N2CCOCC2)nc2n(Cc3ccc(F)c(Cl)c3)ccn12 [GSK2297099],0,0,0,0,0,0,11,0,13,0
O=C(NCCNc1ccnc(Nc2ccc(F)cc2)n1)Nc1ccc2c(c1)OCO2 [GSK1379882],0,0,0,0,0,9,23,0,0,0
Nc1n[nH]c2nnc(-c3ccccc3)c(-c3ccccc3)c12 [GW554060],0,21,0,0,0,27,36,0,16,0
Cc1cccc(-c2cc(-c3c[nH]nc3-c3ccccn3)ccn2)c1 [GW679395],0,0,0,3,0,3,22,0,1,0
O=C(Nc1n[nH]c2cc(-c3ccccc3F)ccc12)C1CC1 [SB-733371],1,32,38,48,0,0,0,0,0,7
COc1cc2ncn(-c3cc(OCc4ccncc4Br)c(C(N)=O)s3)c2cc1OC [GW854278],9,5,8,2,0,15,0,0,0,0
CN(C)c1cc(-c2ccc3c(N)n[nH]c3c2)nc(N)n1 [GSK2219329],0,0,0,1,0,9,23,0,0,0
